Among the data in PubChem BioAssay (NCATS) are Potency values, retold here.

Assay [1] in a line: qHTS of pediatric cancer cell lines to identify multiple opportunities for drug repurposing: Primary screen for TC32 cells (AID 1347089). Further: nearly all actives have a fitted effect of over 60% in size. An outline of the steps: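 A viability screen of TC32 cells was run over 48 h, with primary MIPE doses spanning 0.78 nM–46 µM and NPC doses 0.59 nM–46 µM. ATP luminescence (CellTiter-Glo) served as the read-out.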
Assay [2] in a line: qHTS of pediatric cancer cell lines to identify multiple opportunities for drug repurposing: Primary screen for DAOY cells (AID 1347090). Further: nearly all actives have a fitted effect of over 55% in size. An outline of the steps: (§1)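 Cell viability, CellTiter-Glo luminescence; 500-1,000 cells/well, 8- or 11-point titration, 48 h compound exposure at 37 degrees C, 5% CO2. Controls: DMSO neutral, bortezomib 2.3 µM final as positive.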
In general terms: Quantitative high-throughput screening tests each substance at several concentrations.

The nature of assay [3]: qHTS of pediatric cancer cell lines to identify multiple opportunities for drug repurposing: Primary screen for SJ-GBM2 cells (AID 1347091). The method, boiled down:
as §1

Assay [4] is described as follows: qHTS of pediatric cancer cell lines to identify multiple opportunities for drug repurposing: Primary screen for SK-N-MC cells (AID 1347093). An outline of the steps: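 Metabolically active cells were quantified by ATP-dependent luminescence (CellTiter-Glo, 15 min at room temperature) following 48 h treatment. Cells had been plated at 500-1,000 per well and settled for 5 h beforehand.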

Assay [5] is described as follows: qHTS of pediatric cancer cell lines to identify multiple opportunities for drug repurposing: Primary screen for BT-37 cells (AID 1347094). An outline of the steps: (§2)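 Viability was measured as metabolically active cells after 48 hours of treatment, read by CellTiter-Glo luminescence. Compounds were tested at multiple final concentrations, giving concentration-response curves.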

Assay [6] can be described thus: qHTS of pediatric cancer cell lines to identify multiple opportunities for drug repurposing: Primary screen for NB-EBc1 cells (AID 1347095). The method, boiled down: as §2
A short description of assay [7]: qHTS of pediatric cancer cell lines to identify multiple opportunities for drug repurposing: Primary screen for U-2 OS cells (AID 1347096). Further: nearly all actives have a fitted effect of over 50% in size. The method, boiled down: (§3)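 Cells (500-1,000/well) rested 5 h, then received compounds for 48 h; metabolically active cells were measured by CellTiter-Glo luminescence. Final concentrations spanned up to 46 µM (MIPE, 11-point) or 0.59 nM-46 µM (NPC, 8-point) in primary screens, 11-point in follow-ups.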

Assay [8] in a line: qHTS of pediatric cancer cell lines to identify multiple opportunities for drug repurposing: Primary screen for LAN-5 cells (AID 1347100). The method, boiled down: as §3
Assay [9] is described as follows: qHTS of pediatric cancer cell lines to identify multiple opportunities for drug repurposing: Primary screen for BT-12 cells (AID 1347101). Further: nearly all actives have a fitted effect of over 25% in size. The method, boiled down: as §3
Assay [10] is described as follows: qHTS of pediatric cancer cell lines to identify multiple opportunities for drug repurposing: Primary screen for Rh18 cells (AID 1347102). Further: nearly all actives have a fitted effect of over 65% in size. The method, boiled down:
as §3

Assay [11] can be described thus: qHTS of pediatric cancer cell lines to identify multiple opportunities for drug repurposing: Primary screen for RD cells (AID 1347104). Further: nearly all actives have a fitted effect of over 55% in size. The method, boiled down:
as §2

Assay [12] can be described thus: qHTS of pediatric cancer cell lines to identify multiple opportunities for drug repurposing: Primary screen for A673 cells (AID 1347092). Further: nearly all actives have a fitted effect of over 45% in size. The method, boiled down:
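Titration-based qHTS on A673 cells: MIPE compounds spanned 11 points (0.78 nM to 46 µM final), NPC compounds 8 points (0.59 nM to 46 µM final). Viability after 48 h was measured by ATP luminescence.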

A short description of assay [13]: qHTS of pediatric cancer cell lines to identify multiple opportunities for drug repurposing: Primary screen for Saos-2 cells (AID 1347097). Further: nearly all actives have a fitted effect of over 40% in size. An outline of the steps: as §2
Assay [14] in a line: qHTS of pediatric cancer cell lines to identify multiple opportunities for drug repurposing: Primary screen for SK-N-SH cells (AID 1347098). Further: nearly all actives have a fitted effect of over 65% in size. The method, boiled down:
as §3

A short description of assay [15]: qHTS of pediatric cancer cell lines to identify multiple opportunities for drug repurposing: Primary screen for NB1643 cells (AID 1347099). Further: nearly all actives have a fitted effect of over 50% in size. An outline of the steps: as §2
A short description of assay [16]: qHTS of pediatric cancer cell lines to identify multiple opportunities for drug repurposing: Primary screen for OHS-50 cells (AID 1347103). Further: nearly all actives have a fitted effect of over 40% in size. An outline of the steps:
as §3

Each structure is given as a SMILES string. Inconclusive results are not listed. Activity calls are given as the source filed them. The call rests on the fitted dose curve; in most records, active means well fitted curve in the direction sought with a large enough effect; inconclusive means small, poorly fitted or top-dose-only effect, or another doubt; inactive means no such curve, though single readings can be large; an effect the other way counts as inactive or inconclusive.
Potency means the concentration at half of the fitted maximal effect.

Regarding `Cc1c(Cn2c(C)nc3c(C(=O)O)cc(N4CCOCC4)cc32)cccc1C(F)(F)F`, the Potency result in assay [1], in [3], in assay [5], in assay [7], in assay [8] and in assay [9] was “inactive” each time. For the same compound, in assay [10], the Potency result was “inactive”. In addition, the Potency was 7.43 µM (active) in assay [2], 0.059 µM (active) in assay [4], 14.8 µM (active) in assay [6] and 1.66 µM (active) in assay [11].

On to `CCOc1cc2ncc(C#N)c(Nc3ccc(F)c(Cl)c3)c2cc1NC(=O)C=CCN(C)C`, for which the Potency in assay [1] was 18.6 µM (active); in [2], 0.118 µM (active); in assay [3], 0.935 µM (active); in assay [12] it was 0.0296 µM (active); in assay [6], 9.35 µM (active); in [13], 2.96 µM (active). The Potency in assay [14] is 0.341 µM (active); in [15], 1.05 µM (active); in assay [8] it was 4.18 µM (active); in [9], 7.69 µM (active); in [10] it was 10.5 µM (active); in assay [16] it was 0.137 µM (active). Moreover, the Potency in assay [11] is 0.526 µM (active).

Take `CCCNC(=O)Nc1ccc(Oc2ncnc3cc(OC)c(OC)cc23)cc1Cl`: the Potency entry in assay [1], in assay [2], in assay [12], in assay [5], in assay [7] and in [13] was “inactive” each time. Moreover, the Potency result in [14], in assay [15], in assay [9], in [10], in assay [16] and in assay [11] was “inactive” in each case.

For `O=C(O)Cn1nnc(-c2cc(N3CCC(Oc4cc(F)ccc4Br)CC3)no2)n1`, the Potency entry in [1], in assay [2], in assay [6], in assay [7], in [13] and in assay [15] was “inactive” throughout. Also, the Potency result in assay [8], in [9] and in assay [10] was “inactive” throughout. The values for the Potency in assay [3] and in [12] were 0.469 µM (active) and 0.372 µM (active), respectively.

Regarding `CN(C)c1nc(Cc2ccc(NC(=O)c3ccc4ccccc4c3)cc2)nc(Cl)c1CC(=O)O`, the Potency result in assay [1], in assay [3], in [12], in assay [4], in assay [5] and in [6] was “inactive” each time. The Potency result in [7], in [13], in assay [14], in [15], in assay [8] and in assay [9] was “inactive” in each case. Moreover, the Potency entry in [10], in [16] and in [11] was “inactive” each time.

In the case of `COc1cc2c(cc1-c1c(C)noc1C)ncc1[nH]c(=O)n([C@H](C)c3ccccn3)c12`, the Potency was 18.7 µM (active) in assay [2]; 16.6 µM (active) in assay [3]; 4.69 µM (active) in assay [12]; 1.18 µM (active) in [4]; 17.2 µM (active) in assay [5]; 16.6 µM (active) in [6]. Further, the Potency in assay [7] is 18.7 µM (active); in [14], 21.5 µM (active); in assay [15] it was 11.8 µM (active); in [8], 5.9 µM (active); in [9] it was 19.3 µM (active); in assay [16], 0.485 µM (active). Moreover, the Potency in [11] was 4.69 µM (active).

With `COc1c(OCCCN2CCOCC2)ccc2c3n(c(=NC(=O)c4cnc(N)nc4)nc12)CCN3`, the Potency in [1] was 2.55 µM (active); in assay [3], 2.04 µM (active); in [12], 0.162 µM (active); in assay [4], 0.0288 µM (active); in assay [6] it was 0.102 µM (active); in assay [13], 0.0512 µM (active). Also, the Potency in assay [8] was 0.407 µM (active); in assay [16], 0.0211 µM (active); in [11], 0.0724 µM (active). In addition, in assay [7], the Potency entry was “inactive”.

As to `CC(C)c1noc(N2CCC(COc3ccc(-c4ccc(S(C)(=O)=O)cc4)nc3)CC2)n1`, the Potency entry in [1], in assay [3], in [4], in [6], in assay [7] and in assay [14] was “inactive” in each case. Moreover, the Potency result in assay [15], in assay [8] and in assay [10] was “inactive” throughout. Moreover, in assay [16], the Potency is 4.32 µM (active).

For `CN1CC[C@@H](c2c(O)cc(O)c3c(=O)cc(-c4ccccc4Cl)oc23)[C@@H](O)C1`, the Potency in assay [2] is 0.187 µM (active); in assay [3], 0.0526 µM (active); in [12], 0.0935 µM (active); in assay [4], 0.118 µM (active); in assay [5] it was 0.109 µM (active); in assay [6] it was 0.0743 µM (active). Moreover, the Potency was 0.296 µM (active) in assay [7]; 0.148 µM (active) in assay [13]; 0.0764 µM (active) in [14]; 0.122 µM (active) in [9]; 0.122 µM (active) in [16]; 0.235 µM (active) in assay [11].

As to `COc1ccc(OC)c(-c2nnc3ccc(-c4ccc(OC)c(O[C@@H]5CCOC5)c4)nn23)c1`, the Potency result in assay [1] and in assay [6] was “inactive” throughout. Further, the Potency is 14.8 µM (active) in assay [12]; 18.7 µM (active) in [4]; 27.3 µM (active) in assay [5]; 29.6 µM (active) in assay [13]; 30.4 µM (active) in assay [14]; 18.7 µM (active) in [15]. The Potency is 26.4 µM (active) in assay [8]; 9.68 µM (active) in [9]; 13.2 µM (active) in assay [10]; 17.2 µM (active) in assay [16]; 16.6 µM (active) in [11].

Consider `C[C@H]1C[C@@H]2[C@@H]([C@@H](O)C[C@@]3(C)[C@H]2CC[C@]3(O)C(=O)CO)[C@@]2(C)C=CC(=O)C=C12`, for which the Potency result in [1], in assay [3], in assay [12], in [5], in [6] and in assay [7] was “inactive” throughout. Further, the Potency entry in assay [13], in [14], in [15], in assay [8], in assay [9] and in [10] was “inactive” in each case. Besides, the Potency result in assay [16] and in [11] was “inactive” each time.

On to `CN(C)CCCN=c1c2ccccc2n(C)c2[nH]c(=O)n(C)c(=O)c12`, for which the Potency in assay [2] is 23.5 µM (active); in [3] it was 1.87 µM (active); in [12], 2.96 µM (active); in assay [4], 2.96 µM (active); in [5] it was 4.85 µM (active); in assay [6], 0.743 µM (active). Further, the Potency in assay [14] is 4.29 µM (active); in assay [15] it was 3.32 µM (active); in assay [8], 2.09 µM (active); in assay [9] it was 7.69 µM (active). The Potency result in assay [7] and in assay [13] was “inactive” throughout.
